Measurements from PubChem BioAssay AID1159580 (chemical genetic matrix, 2015).
Several values for one entry are separate records, joined by “and”; a condition that tells them apart may be missing. Equal entries are not always repeated. The campaign covered roughly 5,500 compounds. About 2,000 (36%) were called active. Inconclusive results (about 18%) are left out. No stated cut-off is given here; in the data, active means normalized growth mostly below about 0.91 (no sharp cut-off); inconclusive means no clear call, values can overlap the other calls; inactive means mostly above about 0.92. Some of the results follow.

Test: chemical genetic growth profiling, strain panel (AID 1159580);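 further: tested at 20 µM; growth read once vehicle control cultures reached saturation at 30 °C; 1 = growth at the plate median or of vehicle wells; lower values mean less growth of the strain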
Conditions: growth OD

Measured: normalized growth

CC(NC(C)(C)C)C(=O)c1cccc(Cl)c1 (stereo unspecified)
inactive: S. cerevisiae deletion strains, locus YJR075W, strain HOC1, active compounds read low 1.02 | S. cerevisiae deletion strains, locus YKL009W, strain mrt4, active compounds read low 0.977 | S. cerevisiae deletion strains, locus YKL068W, active compounds read low 1.02 | S. cerevisiae deletion strains, locus YKL085W, strain MDH1 (second series), active compounds read low 1.02 | S. cerevisiae deletion strains, locus YKL085W, strain MDH1, active compounds read low 1.02 | S. cerevisiae deletion strains, locus YKL160W, strain elf1, active compounds read low 0.996 | S. cerevisiae deletion strains, locus YKL190W, strain CNB1, active compounds read low 1.01 | S. cerevisiae deletion strains, locus YKR001C, strain vps1, active compounds read low 1.02 | S. cerevisiae deletion strains, locus YKR026C, strain gcn3, active compounds read low 0.995 | S. cerevisiae deletion strains, locus YKR091W, strain srl3, active compounds read low 0.998 | S. cerevisiae deletion strains, locus YLL001W, strain dnm1, active compounds read low 0.993 | S. cerevisiae deletion strains, locus YLL026W, active compounds read low 1 | S. cerevisiae deletion strains, locus YLL041C, strain sdh2, active compounds read low 1 | S. cerevisiae deletion strains, locus YLR027C, strain aat2, active compounds read low 1 | S. cerevisiae deletion strains, locus YLR039C, strain RIC1, active compounds read low 1.03 | S. cerevisiae deletion strains, locus YLR058C, strain SHM2, active compounds read low 1.01 | S. cerevisiae deletion strains, locus YLR102C, strain apc9, active compounds read low 1.03 | S. cerevisiae deletion strains, locus YLR113W, strain HOG1, active compounds read low 0.986 | S. cerevisiae deletion strains, locus YLR221C, strain rsa3, active compounds read low 1.01 | S. cerevisiae deletion strains, locus YLR258W, strain gsy2, active compounds read low 0.996 | S. cerevisiae deletion strains, locus YLR262C, strain YPT6 (second series), active compounds read low 0.977 | S. cerevisiae deletion strains, locus YLR262C, strain YPT6, active compounds read low 1.05 | S. cerevisiae deletion strains, locus YLR268W, strain sec22, active compounds read low 1.03 | S. cerevisiae deletion strains, locus YLR320W, strain mms22, active compounds read low 0.985 | S. cerevisiae deletion strains, locus YLR330W, strain CHS5, active compounds read low 1.01 | S. cerevisiae deletion strains, locus YLR342W, strain FKS1 (second series), active compounds read low 0.98 | S. cerevisiae deletion strains, locus YLR342W, strain FKS1, active compounds read low 0.997 | S. cerevisiae deletion strains, locus YLR357W, strain rsc2, active compounds read low 0.983 | S. cerevisiae deletion strains, locus YLR370C, strain arc18, active compounds read low 1 | S. cerevisiae deletion strains, locus YLR371W, strain rom2, active compounds read low 1.04 | S. cerevisiae deletion strains, locus YLR384C, strain iki3, active compounds read low 0.993 | S. cerevisiae deletion strains, locus YLR418C, strain cdc73, active compounds read low 1.03 | S. cerevisiae deletion strains, locus YML016C, strain PPZ1, active compounds read low 1.01 | S. cerevisiae deletion strains, locus YML032C, strain rad52, active compounds read low 1.03 | S. cerevisiae deletion strains, locus YML120C, strain ndi1, active compounds read low 1.01 | S. cerevisiae deletion strains, locus YML124C, strain tub3, active compounds read low 1.04 | S. cerevisiae deletion strains, locus YMR058W, strain fet3, active compounds read low 0.997 | S. cerevisiae deletion strains, locus YMR078C, strain ctf18, active compounds read low 1.04 | S. cerevisiae deletion strains, locus YMR125W, strain sto1, active compounds read low 0.999 | S. cerevisiae deletion strains, locus YMR129W, active compounds read low 1 | S. cerevisiae deletion strains, locus YMR205C, strain PFK2, active compounds read low 0.982 | S. cerevisiae deletion strains, locus YMR223W, strain ubp8, active compounds read low 1.01 | S. cerevisiae deletion strains, locus YMR231W, strain pep5, active compounds read low 0.997 | S. cerevisiae deletion strains, locus YMR263W, strain SAP30, active compounds read low 1.01 | S. cerevisiae deletion strains, locus YMR307W, strain GAS1, active compounds read low 1 | S. cerevisiae deletion strains, locus YNL067W, strain RPL9B, active compounds read low 1.01 | S. cerevisiae deletion strains, locus YNL071W, strain lat1, active compounds read low 1.01 | S. cerevisiae deletion strains, locus YNL128W, strain TEP1, active compounds read low 1.02 and 0.978 | S. cerevisiae deletion strains, locus YNL153C, strain GIM3, active compounds read low 1.01 | S. cerevisiae deletion strains, locus YNL175C, strain NOP13, active compounds read low 0.99 | S. cerevisiae deletion strains, locus YNL183C, strain NPR1, active compounds read low 0.965 | S. cerevisiae deletion strains, locus YNL197C, strain WHI3, active compounds read low 1.02 | S. cerevisiae deletion strains, locus YNL209W, strain ssb2, active compounds read low 1.01 | S. cerevisiae deletion strains, locus YNL224C, strain SQS1, active compounds read low 0.999 | S. cerevisiae deletion strains, locus YNL233W, strain BNI4, active compounds read low 0.999 | S. cerevisiae deletion strains, locus YNL248C, strain rpa49, active compounds read low 0.992 | S. cerevisiae deletion strains, locus YNL250W, strain rad50, active compounds read low 1.04 | S. cerevisiae deletion strains, locus YNL271C, strain bni1, active compounds read low 1.03 | S. cerevisiae deletion strains, locus YNL298W, strain CLA4, active compounds read low 1 | S. cerevisiae deletion strains, locus YNL307C, strain MCK1, active compounds read low 1.03 | S. cerevisiae deletion strains, locus YNL322C, strain KRE1 (second series), active compounds read low 0.995 | S. cerevisiae deletion strains, locus YNL322C, strain KRE1, active compounds read low 1.01 | S. cerevisiae deletion strains, locus YNR049C, strain mso1, active compounds read low 1.01 | S. cerevisiae deletion strains, locus YNR052C, strain pop2, active compounds read low 1.01 | S. cerevisiae deletion strains, locus YOL006C, strain TOP1, active compounds read low 1.05 | S. cerevisiae deletion strains, locus YOL012C, strain htz1 1.05 | S. cerevisiae deletion strains, locus YOL147C, strain pex11, active compounds read low 1.04 | S. cerevisiae deletion strains, locus YOR001W, strain rrp6, active compounds read low 1 | S. cerevisiae deletion strains, locus YOR061W, strain CKA2, active compounds read low 1.02 | S. cerevisiae deletion strains, locus YOR069W, strain VPS5, active compounds read low 1.01 | S. cerevisiae deletion strains, locus YOR070C, strain gyp1, active compounds read low 1 | S. cerevisiae deletion strains, locus YOR080W, strain dia2, active compounds read low 0.996 | S. cerevisiae deletion strains, locus YOR083W, strain WHI5 (second series), active compounds read low 1.01 | S. cerevisiae deletion strains, locus YOR083W, strain WHI5, active compounds read low 0.996 | S. cerevisiae deletion strains, locus YOR106W, strain vam3, active compounds read low 0.989 | S. cerevisiae deletion strains, locus YOR136W, strain idh2, active compounds read low 1.03 | S. cerevisiae deletion strains, locus YOR144C, strain elg1, active compounds read low 1.03 | S. cerevisiae deletion strains, locus YOR184W, strain ser1, active compounds read low 1.06 | S. cerevisiae deletion strains, locus YOR231W, strain MKK1, active compounds read low 1 | S. cerevisiae deletion strains, locus YOR265W, strain rbl2, active compounds read low 0.994 | S. cerevisiae deletion strains, locus YOR270C, strain vph1, active compounds read low 0.995 | S. cerevisiae deletion strains, locus YOR290C, strain snf2, active compounds read low 1.02 | S. cerevisiae deletion strains, locus YOR316C, strain cot1, active compounds read low 1.03 | S. cerevisiae deletion strains, locus YPL051W, strain arl3, active compounds read low 1 | S. cerevisiae deletion strains, locus YPL055C, strain LGE1, active compounds read low 1.02 and 0.98 | S. cerevisiae deletion strains, locus YPL078C, strain atp4, active compounds read low 0.998 | S. cerevisiae deletion strains, locus YPL106C, strain sse1, active compounds read low 0.976 | S. cerevisiae deletion strains, locus YPL240C, strain hsp82, active compounds read low 1 | S. cerevisiae deletion strains, locus YPL241C, strain CIN2, active compounds read low 1.01 and 0.988 | S. cerevisiae deletion strains, locus YPL256C, strain CLN2, active compounds read low 1.03 | S. cerevisiae deletion strains, locus YPR119W, strain clb2, active compounds read low 1.04 | S. cerevisiae deletion strains, locus YPR141C, strain kar3, active compounds read low 1.02 | S. cerevisiae deletion strains, locus YPR163C, strain tif3, active compounds read low 1.04 | S. cerevisiae deletion strains, locus YPR167C, strain met16, active compounds read low 1.03 | S. cerevisiae deletion strains, strain wtn01, active compounds read low 1.03 | S. cerevisiae strains, strain wild type, active compounds read low 1
